High-throughput results as filed in PubChem BioAssay.
EWS-Fli inh: EWS/Fli transcriptional activity inhibition. A673 NR0B1-luciferase reporter, viability-normalised. inhibition, % at 12.6 µM. 350,000 tested, 0.67% active. AID 651661;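 active = mean inhibition of at least 50% after viability correction, with every replicate also passing that limit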;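 note: firefly luciferase signal divided by Alamar Blue viability fluorescence both relative to DMSO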
PAX8 reporter: inhibitors of PAX8 transcriptional activity in RMG-I cells; RMG-I TPO-luciferase reporter, SteadyGlo, 24 h; inhibition, % at 12.6 µM; 360,000 tested, 1.2% active; AID 652154;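 active = mean replicate inhibition at least 60% with every replicate also reaching 60%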;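 note: luciferase light reporting Pax8 driven TPO promoter activity; plate controls were median of neutral control wells for no effect and mitoxantrone controls for full effect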
LGR2 antag: Drosophila LGR2 receptor signaling inhibition | AID 720647 | HEK293 LGR2, CRE-luciferase, bursicon-stimulated, 4 h | inhibition, % at 9.99 µM | 380,000 tested, 0.35% active;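 active = drop in luminescence signal, shown as inhibition above about 50% in the replicate tests, limit read from the data, passing the limit was not always enough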;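 note: agonist challenge used bursicon conditioned medium at about half maximal strength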
Shn3 3UTR inh: Schnurri-3 reporter inhibition in Clone20 osteoblasts | inhibition, % at 12.5 µM | 360,000 tested, 0.52% active | Clone20 osteoblast Shn3 3'UTR firefly luciferase, 24 h;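 active = mean inhibition of at least 75% with every replicate also reaching 75%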;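 note: 0% = median of neutral control wells and 100% = pilot-screen positive control compound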
TRPM1 prom inh: inhibitors of MITF-driven TRPM1 promoter in melanoma cells | 330,000 tested, 0.83% active | inhibition, % at 12.5 µM | SK-MEL-5 TRPM1 promoter luciferase, 24 h | AID 488899;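 active = mean inhibition across replicates of 60% or more, whatever share of single replicates reaches that level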
EBV LMP1 NFkB: Epstein-Barr LMP1 NF-kappaB reporter inhibition. LMP1-induced NF-kappaB luciferase reporter cells, luminescence. inhibition, % at 12.5 µM. 350,000 tested, 0.69% active; in the data active = inhibition above about 41%;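 note: 0% = neutral control wells and 100% = reference inhibitor control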
* = called active by the depositor; . = not tested or not shown; ! = not confirmed by another sample. Most compounds without a hit are left out; they make up all but 2.2% or so of the library.

SMILES	EWS-Fli inh	PAX8 reporter	LGR2 antag	Shn3 3UTR inh	TRPM1 prom inh	EBV LMP1 NFkB
C[C@@H]1CN([C@H](C)CO)C(=O)c2cc(NC(=O)c3ccccc3)ccc2O[C@@H](C)CCCCO[C@H]1CN(C)Cc1ccc(Cl)c(Cl)c1	.	.	-3	.	.	.
Nc1nc(Cl)nc2c1ncn2[C@H]1C[C@H](O)[C@@H](CO)O1	1	18	.	88*	16	7
CCCN(C)C[C@@H]1OCCCC[C@H](C)Oc2ccc(NC(=O)C3CCCCC3)cc2C(=O)N([C@H](C)CO)C[C@@H]1C	.	.	13	.	.	.
Fc1ccc2cnc(CCO[C@H]3CCCCO3)cc2c1	46	-46	54*	-77	-38	15
COc1ccc(-c2c(-c3cc(OC)c(OC)c(OC)c3)noc2C)cn1	.	.	.	-2	.	7
Cc1ccc(S(=O)(=O)N(C)C[C@H]2Oc3c(NC(=O)Nc4ccc(F)cc4)cccc3C(=O)N([C@@H](C)CO)C[C@H]2C)cc1	30	78*	-24	.	.	.
Oc1ccc2ccccc2c1CN1CC2CCC(CC2)C1	12	84*	.	0	-1	-8
Cc1cc(O)cc(O)c1/C=N/NC(=O)c1ccc2c(c1)OCCO2	-65	-23	-21	91*	.	31
C[C@H](CO)N1C[C@H](C)[C@@H](CN(C)Cc2ccc(C(=O)Nc3ccccc3N)cc2)Oc2ccc(NC(=O)Nc3ccc(F)cc3)cc2C1=O	6	.	4	.	.	.
C[C@@H]1CCCCO[C@@H](CN(C)Cc2ccc3c(c2)OCO3)[C@H](C)CN([C@@H](C)CO)C(=O)c2cc(N(C)C)ccc2O1	4	6	.	.	.	.
O=C(/C=C/c1cccc([N+](=O)[O-])c1)NCCSCc1ccc(Cl)cc1	58*	2	9	12	-2	4
CN(C)CC(=O)Nc1ccc2c(c1)[C@@H]1C[C@H](CC(=O)NCc3ccc4c(c3)OCO4)O[C@@H](CO)[C@@H]1O2	5	10	0	.	.	.
O=C(NCc1ccc2c(c1)OCO2)c1cccc(C(=O)NCc2ccc3c(c2)OCO3)c1	.	.	.	13	9	0
COCC(=O)N(C)C[C@@H]1Oc2cc(C#CC3CCCC3)ccc2S(=O)(=O)N([C@H](C)CO)C[C@H]1C	4	.	-11	.	.	.
CCCNC(=O)N1C[C@H](O)COC[C@H]2O[C@@H](CC(=O)N3CCN(C)CC3)CC[C@@H]21	1	0	2	.	.	.
c1ccc(-c2cn3nc4c(nc3n2)CCCC4)cc1	.	.	68*	16	73*	64*
C[C@@H]1CCCCO[C@H](CN(C)S(=O)(=O)c2ccc(Cl)cc2)[C@H](C)CN([C@H](C)CO)C(=O)c2cc(NS(=O)(=O)c3cccs3)ccc2O1	20	20	20	.	.	.
C[C@@H]1CN([C@H](C)CO)C(=O)c2cc(NS(=O)(=O)c3ccccc3)ccc2O[C@@H](C)CCCCO[C@H]1CN(C)Cc1ccc(C(F)(F)F)cc1	-7	102*	10	.	.	.
Cn1ncc([N+](=O)[O-])c1C(=O)NC1CCCCCC1	4	.	1	0	11	-3
CC(=NNC(=S)N1CC2CCC(CC2)C1)c1cnccn1	3	16	-1	84*	65*	66*
COc1ccc(S(=O)(=O)Nc2cccc3c2O[C@H](CN(C)Cc2ccc(C(=O)O)cc2)[C@H](C)CN([C@@H](C)CO)C3=O)cc1	2	.	-1	.	.	.
O=C(NCCc1ccc(Cl)cc1)c1ccc2c(c1)OCCO2	-6	-105	58*	-7	-49	6
C[C@@H]1CN([C@H](C)CO)C(=O)c2cc(NC(=O)Nc3ccc(F)cc3)ccc2O[C@@H](C)CCCCO[C@@H]1CN(C)Cc1ccc(Cl)c(Cl)c1	0	85*	10	.	.	.
O=c1c2c(nc3c(-c4ccc(Cl)cc4)c[nH]n13)CCCC2	.	45	.	40	44	53*
N#Cc1cccc(-c2ccc(C3[C@@H]4CN(S(=O)(=O)c5ccccc5F)C[C@H]3N4)cc2)c1 (stereo partly specified)	0	-4	9	.	.	.
SMILES	EWS-Fli inh	PAX8 reporter	LGR2 antag	Shn3 3UTR inh	TRPM1 prom inh	EBV LMP1 NFkB
Cc1ccc2nc(-c3ccc4c(c3)OCCO4)cn2c1	22	87*	91*	66	84*	85*
CCN(CC)c1ccc(C(NC(=O)C(C)C)c2ccc3cccnc3c2O)cc1 (stereo unspecified)	45	93*	.	80	.	72*
Cc1[nH]c2ccccc2c1C(=O)C(C)OC(=O)c1ccc([N+](=O)[O-])o1 (stereo unspecified)	9	62*	13	-8	46	-3
O=C(O)/C=C/c1cnn(-c2ccccc2)c1	31	12	59*	-11	9	12
COc1ccc(OC)c(C(c2nnnn2Cc2ccccc2)N2CCN(C3CCCCC3)CC2)c1 (stereo unspecified)	.	.	.	90*	-4	-5
O=[N+]([O-])c1cccc(N=Nc2ccc(O)cc2O)c1	-18	81*	19	8	-3	-1
CCCC[n+]1ccn(C2=C([O-])c3ccccc3C(=O)/C2=N\S(=O)(=O)c2ccccc2)c1	.	44	.	15	96*	3
C[C@H]1CN([C@@H](C)CO)C(=O)c2cc(NS(=O)(=O)c3cn(C)cn3)ccc2O[C@H]1CN(C)S(=O)(=O)c1cn(C)cn1	-7	-1	0	.	.	.
CCOc1cc(CNCCO)cc(Br)c1OCc1ccccc1Cl	.	.	.	53	47	6
CCCNC(=O)C[C@H]1CC[C@@H]2[C@H](COc3ccc(NC(=O)c4cscn4)cc3C(=O)N2C)O1	-1	-6	-1	.	.	.
COc1cc(-c2c(-c3cc(OC)c(OC)c(OC)c3)noc2C)ccc1F	66*	88*	-28	.	.	.
Cc1ccsc1/C=C/c1ccc2cccc(O)c2n1	.	.	.	-31	-3	-17
COc1ccc(N=N/C(=C\O)C(=O)c2cccs2)cc1	-23	-41	-25	0	7	13
CC(=O)N(C)C[C@H]1Oc2cc(C3=CCCCC3)ccc2S(=O)(=O)N([C@H](C)CO)C[C@H]1C	-2	.	11	.	.	.
COc1ccc(C2=Nn3c(nnc3-c3ccccc3F)SC2)cc1OC1CCCC1	-66	32	-86	8	-2	55*
Brc1ccc2c(c1)C(C1=NCCN1)c1ccccc1CS2 (stereo unspecified)	58*	11	2	12	-6	-5
O=C(O)C[C@@H]1CC[C@@H](NC(=O)Nc2ccccc2)[C@@H](CO)O1	-4	-2	-4	.	.	.
CCCCCCCCn1ccc(=N)cc1	15	7	12	.	10	15
C[C@@H]1CN([C@H](C)CO)C(=O)c2cc(C#CCN(C)C)cnc2O[C@@H]1CN(C)C(=O)CCN1CCCCC1	-42	-19	18	.	.	.
C[C@@H](C[C@@H](O)[C@H](O)C(C)(C)O)[C@@H]1CC[C@]2(C)C3=CC[C@H]4C(C)(C)C(=O)CC[C@]4(C)[C@H]3CC[C@@]12C	43	46	0	92*	9	6
CCCNC(=O)N(C)C[C@@H]1Oc2ncc(-c3ccccc3)cc2C(=O)N([C@@H](C)CO)C[C@@H]1C	-13	.	-34	.	.	.
C[C@@H]1CCCCO[C@@H](CN(C)Cc2ccc(Cl)c(Cl)c2)[C@H](C)CN([C@@H](C)CO)C(=O)c2cc(NC(=O)NC3CCCCC3)ccc2O1	4	68*	9	.	.	.
COc1ccc2c3c([nH]c2c1)[C@@H](CO)N(C(=O)Cc1ccccn1)CC31CCN(Cc2ccccn2)CC1	1	-22	2	.	.	.
